Bioassay records: PubChem BioAssay, National Center for Advancing Translational Sciences (NCATS)
Rows were chosen to be rich in hits. Some 19% of all compounds tested hit in one or more screens of this group.
Marburg entry inh = blocks Marburg virus binding to or entry into cells | Marburg virus pseudotyped entry inhibition, cell reporter | Potency, µM (top dose mostly 37.8 µM), usual class: inhibitors | hit rate 1.8% among 300,000 | AID 540276; calls by dose curve; tested in HEK293 cells
Pf growth 48h = inhibits P. falciparum growth in the first generation, 48 h | AID 504832 | Potency, µM (top dose mostly 28.7 µM), hits mostly inhibitors | P. falciparum luciferase growth in erythrocytes, 48 h | hit rate 5.9% among 310,000
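Luciferase-expressing parasites in RBCs, 2% Hct / 0.1% parasitemia final; RPMI 1640 + 0.5% Albumax; 37 C, 5% CO2, one generation; luminescence read-out, lower signal = inhibition.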
CHX counter = affects cycloheximide protein synthesis inhibition readout, counter-screen; cell reporter, cycloheximide protein synthesis inhibition counterscreen; max response, %; hit rate 12% among 300,000; AID 2314; in the data active means max response mostly above about 13%, no sharp cut-off; inactive means mostly below about 14%; further: read at 38.3 µM for the half of the compounds with a filed dose
Shiga inhibitor = blocks Shiga toxin action in Vero cells. Vero cells, Shiga toxin protein synthesis inhibition reporter. inhibition, % at 38.7 µM. hit rate 9.2% among 290,000; in the data active means inhibition mostly above about 28%, no sharp cut-off; inactive means mostly below about 43%
Pf growth 96h = P. falciparum growth inhibition at 96 hours | P. falciparum luciferase reporter growth, 96 h | Potency, µM (doses to about 28.7 µM), most hits filed as inhibitors | hit rate 6.9% among 320,000
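P. falciparum expressing integrated firefly luciferase, in erythrocytes at 2% hematocrit, 0.05% parasitemia, incubated with compounds 96 h at 37 C, 5% CO2. Growth inhibition read as loss of luminescence; two-generation exposure targets delayed-death apicoplast inhibitors.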
LASV entry inh = Lassa virus entry inhibition. Potency, µM (doses to about 37.9 µM), actives largely listed as inhibitors. hit rate 1.2% among 300,000. Lassa virus pseudotype entry inhibition, cell reporter. AID 540256; calls by dose curve; tested in HEK293 cells; further: nearly all actives have a fitted effect of over 50% in size
Each line names hits and unclear results; the compound was inactive in the other large screens. Unless noted, the call rests on the fitted dose curve; in most records, active means well fitted inhibition curve with a large enough effect; inconclusive means small, poorly fitted or top-dose-only effect, or another doubt; inactive means no such curve, though single readings can be large or run the other way.

CN1CCN(C(=O)c2cc(COc3c(F)cccc3F)on2)CC1c1ccccc1 (centres undefined)	Pf growth 96h 4.1µM, LASV entry inh inconclusive
N#C/C(=C\c1ccc(OCc2ccc(C(=O)O)cc2)cc1)C(=O)NCc1ccccc1	none (no result: Shiga inhibitor)
CCCOc1ncnc2c1[nH]c1ccc(OC)cc12	CHX counter 49, Shiga inhibitor 68 (no result: Marburg entry inh, LASV entry inh)
COc1ccc(CN2CCN(c3ccc(F)cc3)CC2)c(OC)c1OC	Marburg entry inh inconclusive
Clc1ccc(-c2noc(/C=C/c3ccccc3)n2)cc1	none (no result: Marburg entry inh, LASV entry inh)
COc1ccc(OC)c(C2CC(=O)N3CN(c4ccccc4)CSC3=C2C#N)c1 (centres undefined)	Pf growth 96h inconclusive (no result: Marburg entry inh, Pf growth 48h, LASV entry inh)
O=C(NCCCN1CCc2ccccc2C1)C1CCN(c2nnc(-n3cccc3)s2)CC1	Marburg entry inh 14.6µM, Pf growth 48h 4.15µM, Pf growth 96h inconclusive
c1ccc(C2COC(c3cccs3)=N2)cc1 (centres undefined)	CHX counter 23
COc1ccc(/C=N/Nc2cc(C)nc(-n3nc(C)cc3C)n2)c(OC)c1	Marburg entry inh inconclusive, Pf growth 48h 1.47µM, Pf growth 96h 0.329µM, LASV entry inh 20.6µM
CN(C)S(=O)(=O)c1cccc(NC(=O)Cn2cc(C(F)(F)F)cc(Cl)c2=O)c1	Shiga inhibitor 71.3 (no result: Marburg entry inh, LASV entry inh)
Cc1cnc(NC(=O)c2cccc(S(=O)(=O)N3CC(C)OC(C)C3)c2)s1 (centres undefined)	Pf growth 48h inconclusive, Pf growth 96h 13.1µM (no result: Marburg entry inh, LASV entry inh)
CCOC(=O)N1CCN(C(=O)c2c[nH]c3ccc(S(=O)(=O)N(C)c4ccc(F)cc4)cc3c2=O)CC1	Pf growth 96h inconclusive (no result: Marburg entry inh, LASV entry inh)
COc1ccc(C(=O)N/C(=C\c2cn(C)c3ccccc23)C(=O)N2CCOCC2)cc1OC	none (no result: Marburg entry inh, LASV entry inh)
COc1ccccc1NS(=O)(=O)c1cccc(NC(=S)NCCN2CCOCC2)c1	Pf growth 96h inconclusive
Cc1cc(C)c2c(N)c3cccc(C)c3nc2n1	Marburg entry inh 3.66µM, Pf growth 48h 4.15µM, Pf growth 96h 6.57µM, LASV entry inh inconclusive
O=C(c1cc(-c2ccc(Br)cc2)nc2ccccc12)N1CCC1	Pf growth 48h 3.3µM, Pf growth 96h 4.1µM (no result: CHX counter, Shiga inhibitor)
CC(=O)N1CCN(C(=O)CN2C(=O)NC(C)(c3ccc4ccccc4c3)C2=O)CC1 (centres undefined)	Pf growth 96h inconclusive (no result: CHX counter, Shiga inhibitor)
COC(=O)[C@@]12CCCCN1[C@H](c1ccc(-c3ccc(OC)cc3)c(OC)c1)[C@@H]1C(=O)N(C)C(=O)[C@@H]12	Pf growth 48h 9.28µM, Pf growth 96h 7.38µM (no result: Marburg entry inh, CHX counter, Shiga inhibitor, LASV entry inh)
CCOC(=O)/C(=C/C=C1\Sc2ccccc2N1CC)C(C)=O	Marburg entry inh inconclusive, Pf growth 48h inconclusive, LASV entry inh inconclusive
CCOC(=O)c1[nH]c(C)c(C(=O)N(C)C)c1C	none
COc1ccc(-c2cc(C(=O)N3CCCCCC3)c3ccccc3n2)cc1	Pf growth 48h 9.3µM, Pf growth 96h 3.3µM (no result: CHX counter, Shiga inhibitor)
O=C(Nc1nc(-c2ccccc2)cs1)c1ccc(N2CCOCC2)c([N+](=O)[O-])c1	Marburg entry inh inconclusive, Pf growth 48h inconclusive, LASV entry inh inconclusive
COC(=O)c1ccc(NC(=O)CSc2nnnn2C2CCCCC2)cc1	none
CSc1ccc(/C=N/NC(=O)c2sccc2C)cc1	Marburg entry inh 10µM, CHX counter 45.5, Shiga inhibitor 63.7, LASV entry inh inconclusive
O=C(Nc1cccs1)Nc1ccccc1Br	CHX counter 30, Shiga inhibitor 47, Pf growth 96h inconclusive (no result: Marburg entry inh, LASV entry inh)
CCc1nc(-c2ccc(OC)c(OC)c2)cc2cc(OC)c(OC)cc12	Pf growth 96h 9.28µM
COc1ccc(C2=CC(c3ccc(F)cc3)n3nnnc3N2)cc1 (centres undefined)	Pf growth 96h inconclusive (no result: Pf growth 48h)
c1ccc2nc3ccccc3nc2c1	none
Fc1cccc2sc(N3CCCC3)nc12	Marburg entry inh inconclusive, CHX counter 43, Shiga inhibitor 89, LASV entry inh inconclusive
COc1cccc(C2C(C(=O)c3ccc(C)o3)=C(O)C(=O)N2c2cc(C)on2)c1 (centres undefined)	none (no result: Marburg entry inh, LASV entry inh)
O=C(CSc1ncc(-c2ccccc2)[nH]1)Nc1cccc(O)c1	CHX counter 12 (no result: Pf growth 48h)
CCn1c(/N=C/c2ccccc2O)nc2ccccc21	Pf growth 96h inconclusive
